MCF10A rerep = A quantitative high throughput screen for small molecules that induce DNA re-replication in MCF 10a normal breast cells; MCF 10A DNA re-replication, Hoechst nuclear intensity, 48 h; AID 624296, 2012; Potency, µM (doses to about 46.1 µM), most hits filed as activators; 350,000 tested, 2.9% active; also: nearly all actives have a fitted effect of over 50% in size
HT1080 IDH1KD tx = qHTS for induction of synthetic lethality in tumor cells producing 2HG: qHTS for the HT-1080-IDH1KD cell line; HT-1080 IDH1 knockdown viability, ATP luminescence, 48 h; Potency, µM (top dose mostly 46.1 µM), hits mostly cytotoxic; 360,000 tested, 2% active
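IDH1KD HT-1080 cells, 750/well, RPMI + 5% FBS; compound pinned after 2 h settling; 48 h, 37 °C; CellTiter-Glo luminescence; % activity normalised to DMSO and no-cell wells; curves fitted, classed by r2 and efficacy.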
KB-V1 MDR tox = qHTS assay for MDR1-selective chemotherapeutics: Primary screen using the drug-selected MDR subline cells KB-V1 | Potency, µM (titrated, usually from 46.1 µM), usual class: cytotoxic | 400,000 tested, 3.4% active | KB-V1 MDR cells viability, CellTiter-Glo, 72 h; also: nearly all actives have a fitted effect of over 60% in size
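Potencies derive from concentration-effect curves fitted to normalized luminescence (CellTiter-Glo) of KB-V1 cells treated for 72 h at 37 degrees C in phenol-red-free DMEM containing 10% FBS.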
SW480 rerep = A quantitative high throughput screen for small molecules that induce DNA re-replication in SW480 colon adenocarcinoma cells. SW480 DNA re-replication, Hoechst DNA content imaging, 48 h. 340,000 tested, 1.8% active. Potency, µM (titrated, usually from 46.1 µM), hits mostly activators; also: nearly all actives have a fitted effect of over 55% in size
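250 cells/well; 23 nL cpd via pin tool; 48 hr, 37 C, 5% CO2; Hoechst 40 min; imager read of total nuclear intensity, ex 405/em 500-530 nm.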
HT1080NT lethal = qHTS for induction of synthetic lethality in tumor cells producing 2HG: qHTS for the HT-1080-NT fibrosarcoma cell line; HT-1080-NT fibrosarcoma viability, CellTiter-Glo ATP luminescence, 48 h; Potency, µM (doses to about 46.1 µM), actives largely listed as cytotoxic; 360,000 tested, 1.6% active; AID 686970, 2013;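 also: NT is the 2HG producing partner of a matched IDH1 knockdown line; nearly all actives have a fitted effect of over 55% in size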
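Fibrosarcoma NT cells, 750 per well in 5% FBS RPMI, were exposed to compound for 48 hours. Viability: CellTiter-Glo luminescence.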
KB-3-1 cytotox = qHTS assay for MDR1-selective chemotherapeutics: Primary screen using the parental adenocarcinoma cell KB-3-1 | 400,000 tested, 1.4% active | KB-3-1 viability, CellTiter-Glo ATP luminescence, 72 h | Potency, µM (titrated, usually from 46.1 µM), actives largely listed as cytotoxic | AID 1347075, 2019; also: nearly all actives have a fitted effect of over 60% in size
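Parental KB-3-1 viability, qHTS format: 72 h compound exposure, 37 °C; CellTiter-Glo; media-only wells and DMSO plates as controls; concentration-effect fits on corrected data.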
A number is an active result; i = inactive; ? = inconclusive; nt = not tested or not shown; [ ] = another dose, or the depositor's remark. In the library only some 7.9% were active in any assay of this set; here they are far more common. Calls follow the shape of the dose curve; as a rule, active = well fitted curve in the direction sought with a large enough effect; inconclusive = small, poorly fitted or top-dose-only effect, or another doubt; inactive = no such curve, though single readings can be large; an effect the other way counts as inactive or inconclusive.

SMILES	MCF10A rerep	HT1080 IDH1KD tx	KB-V1 MDR tox	SW480 rerep	HT1080NT lethal	KB-3-1 cytotox
Cc1ccc(/C=N/c2sc(Cc3ccccc3)c(C)c2C(N)=O)o1	?	i	?	i	?	?
CC/C(=N/NC(=O)c1ccccc1O)c1c(C)[nH]n(-c2ccccc2)c1=O	?	25.9µM	?	23.1µM	?	?
Cc1ccccc1-n1nc2c(c1NC(=O)c1c(-c3ccccc3Cl)noc1C)CS(=O)(=O)C2	i	i	8.2µM	i	i	i
Cc1c(Cl)cccc1NC(=O)Cn1cc2c(n1)CCCC2	nt	nt	i	nt	nt	i
COC(=O)C1=CN(Cc2ccc(F)cc2)C=C(C(=O)OC)C1c1cc(OC)c(OC)c(OC)c1	i	i	i	i	i	i
CC(C)CC(N)c1cn([C@@H](CCC(=O)O)C(=O)N2CCNCC2)nn1 (some centres not stated)	i	i	i	i	i	i
COc1ccc(OC(=O)c2nc(SCc3ccccc3C)ncc2Cl)cc1	nt	nt	?	nt	nt	i
COc1ccc(Nc2ncnc3sc(-c4ccccc4)cc23)cc1	?	i	21µM	i	i	?
O=C(O)c1ccc(N/N=C/c2ccc(-c3ccc(Cl)cc3Cl)o2)cc1	?	?	i	23µM	?	23µM
Nc1ccc(N(CCO)CCO)cc1	i	i	i	i	i	i
CCc1ccccc1NC(=O)CN1C(=O)CCc2cc(S(=O)(=O)N3CCCCC3)ccc21	nt	nt	i	nt	nt	i
COc1ccc(-c2ccnc(-c3ccncc3)n2)cc1	i	i	i	21µM	i	?
Cc1cc(C(Br)(Br)Br)nc2ccccc12	nt	nt	i	nt	nt	i
COc1ccccc1CNC(=O)CN1C(=O)NC(c2ccccc2)(c2ccc(C)c(C)c2)C1=O (configuration not stated)	i	?	?	?	?	?
COc1ccc(N(C)S(=O)(=O)c2cccc(C(=O)N3CCN(c4cccc(C)c4C)CC3)c2)cc1	i	i	i	i	i	16µM
CCCCN(CCCC)CCCNC(=O)c1cc(-c2ccc(Cl)s2)nc2ccccc12	nt	nt	i	nt	nt	i
Clc1ccc(CSc2nnc(-c3ccccn3)n2Cc2ccco2)c(Cl)c1	?	i	10µM	i	i	?
CN(Cc1ccccc1)C(=O)C1CCN(S(=O)(=O)c2ccc3c(c2)oc(=O)n3C)CC1	nt	nt	i	nt	nt	i
CC(C)C(=O)N1CCCC1(C)C(=O)N(C)Cc1cccc2ccccc12 (configuration not stated)	nt	i	i	nt	i	i
CC(C)(C)c1ccc(C(=O)C2CC2)cc1	nt	i	i	nt	i	i
O=C(CCCn1c(=O)c2sccc2n(CC(=O)NCc2ccco2)c1=O)NCc1ccco1	i	i	i	i	i	i
COc1ccc(/C=C/C(=O)c2ccc(OC)cc2OC)cc1	23.7µM	i	?	21.1µM	i	?
CN1CCC(N(C)C(=O)c2ccccc2Nc2ccc(SC(F)F)cc2)CC1	8.2µM	i	i	i	i	i
COc1ccc(Nc2nc(N)c(C(=O)c3ccc(OC)cc3)s2)cc1	?	?	?	4.11µM	?	1.3µM
Cc1ccc(N(CC(=O)NC2CCCCCC2)S(=O)(=O)c2c(C)nn(C)c2C)cc1	i	i	9.2µM	i	i	i
c1cnc2c(c1)ccc1cccnc12	?	7.31µM	?	?	7.31µM	?
Cc1cc(C)n(-c2ccc(C(=O)Nc3sccc3C(N)=O)cc2)n1	?	?	29µM	i	i	?
CC(=NCCc1c(C)[nH]c2ccc(C)cc12)C1=C(O)CC(c2ccccc2)CC1=O (configuration not stated)	2.3µM	8.2µM	5.8µM	6.5µM	i	5.8µM
